In the library only some 7.5% were active in any assay of this set; here they are far more common.
TSHR antagonist = human thyrotropin receptor antagonism | TSHR-expressing cells, TSH-stimulated cAMP HTRF, 2 h; active compounds read low | activity change, negative = inhibition, % at 11.5 µM | 330,000 tested, 0.2% active | AID 504810;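 active = activity change below a set negative limit, meaning inhibition stronger than a set level, cut at about -70% in these data; inconclusive = activity change between two set negative limits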
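Freshly harvested TSHR cells receive pin-tooled compound, then EC80 TSH at 4nM final. After 2 hours at 37 deg C, antibody in lysis buffer and cAMP-d2 are added; 30 minutes at ambient temperature precede the HTRF read.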
B2AR arrestin = beta2AR (human) beta-arrestin recruitment activity; 330,000 tested, 0.02% active; Potency, µM (series often up to 46.1 µM), inactives show at the highest dose activation, usual class: activators; beta-arrestin recruitment to beta2AR, cell-based reporter; P07550;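 also: potency is read from the fitted curve at half-maximal effect; 0% = DMSO controls and full agonism = EC100 isoproterenol or metaproterenol; nearly all actives have a fitted effect of over 65% in size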
VP16 counter = counter-screen for ROR gamma inhibitors: Gal4-VP16 reporter; Drosophila S2 Gal4-VP16 UAS-luciferase, luminescence, 20 h; Potency, µM (highest dose often 53.6 µM), for inactives: at the top dose activity, negative = inhibition, hits mostly inhibitors; 310,000 tested, 3.5% active;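 also: Gal4-VP16 expression switched on by copper sulfate through the metallothionein promoter; potency is read from the fitted curve at half-maximal effect; nearly all actives have a fitted effect of over 50% in size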
RORg inh = blocks mouse ROR gamma transcriptional activity; Drosophila S2 Gal4-RORgamma UAS-luciferase reporter, 20 h; Potency, µM (highest dose often 53.6 µM), for inactives: at the top dose activity change, negative = inhibition, usual class: inhibitors; 310,000 tested, 5.4% active; AID 2551; also: potency is read from the fitted curve at half-maximal effect; nearly all actives have a fitted effect of over 60% in size
Target sequence (P51450 whole entry, looked up, the tested form may be a part): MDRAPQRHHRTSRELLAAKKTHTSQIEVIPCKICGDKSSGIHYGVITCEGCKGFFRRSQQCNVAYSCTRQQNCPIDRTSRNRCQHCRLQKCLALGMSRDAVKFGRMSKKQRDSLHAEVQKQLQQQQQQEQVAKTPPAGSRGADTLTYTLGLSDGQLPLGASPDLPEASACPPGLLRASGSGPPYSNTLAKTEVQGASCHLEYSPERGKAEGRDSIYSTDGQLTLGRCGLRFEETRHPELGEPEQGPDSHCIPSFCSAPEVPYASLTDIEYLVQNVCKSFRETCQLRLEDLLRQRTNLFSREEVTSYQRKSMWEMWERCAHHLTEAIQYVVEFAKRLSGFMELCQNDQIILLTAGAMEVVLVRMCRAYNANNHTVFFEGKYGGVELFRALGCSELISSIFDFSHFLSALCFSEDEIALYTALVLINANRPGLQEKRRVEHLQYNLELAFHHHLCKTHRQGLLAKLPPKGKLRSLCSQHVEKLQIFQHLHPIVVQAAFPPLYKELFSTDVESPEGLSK
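Stable Schneider cell line, Gal4 DNA-binding domain fused to ROR gamma, UAS-luciferase. Cmpd 1 hr RT → CuSO4 700 uM final → 20 hr RT → luciferase reagent 10 min → luminescence.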
ELG1 DNA repair = inhibitors of ELG1-dependent DNA repair in HEK293T cells | HEK293T ELG1-luciferase reporter, luminescence, 16 h; DNA damage induced by 5-fluorouridine | Potency, µM (doses to about 46.1 µM), inactives show top-dose activity change, negative = inhibition, actives largely listed as inhibitors | 330,000 tested, 2.3% active; also: potency is read from the fitted curve at half-maximal effect; nearly all actives have a fitted effect of over 55% in size
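HEK293T cells expressing luciferase-tagged ELG1 (2,000/well) received 5-Fluorouridine plus compound or DMSO for 16 hr at 37 °C. Luciferase was read by ONE-Glo luminescence after 30 min at room temperature.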
The depositor's hits bear a star; ? = inconclusive; nt = no result given; [ ] = remark or other dose. Unless noted, calls follow the shape of the dose curve; as a rule, active = well fitted curve in the direction sought with a large enough effect; inconclusive = small, poorly fitted or top-dose-only effect, or another doubt; inactive = no such curve, though single readings can be large; an effect the other way counts as inactive or inconclusive. Unless noted, % is scaled to controls: 0 for no effect and ±100 for the full control effect.

SMILES | TSHR antagonist | B2AR arrestin | VP16 counter | RORg inh | ELG1 DNA repair
O=C1C[C@@H](c2ccc(O)cc2)Oc2cc(O[C@@H]3O[C@H](CO)[C@@H](O)[C@H](O)[C@H]3O)cc(O)c21 | nt | nt | -1.5% | 3.9% | nt
C=CCNC(=O)/C(C#N)=C/c1c(N(Cc2ccccc2)Cc2ccccc2)nc2ccccn2c1=O | -5.3 | 0.3% | -16.5% | 38.3% | 13µM*
CNC(=S)NCCCc1ccccc1 | 13.3 | -0.1% | ? | 15.8µM* | 8.2%
COc1cnc(-c2ccccn2)nc1Sc1ccccc1 | -4.1 | -0.2% | 11.2µM* | 2.51µM* | ?
C=CC(=O)O | nt | nt | -1.9% | 9.4%[10 µM] | nt
Cc1ccc(NC(=S)NCCc2ccc(F)cc2)c(C)c1 | -4.9 | -0.1% | 5.01µM* | 4.47µM* | 5.4%
COc1ccc(-c2nn(-c3ccccc3)cc2/C=N/NC(=O)c2ccc3c(c2)OCO3)cc1 | -11.7 | 0.2% | -25.8% | 2.51µM* | ?
CC(C)(C)C(=O)NC(=S)Nc1ccccc1N1CCCC1 | -4.4 | 0.1% | ? | 19.6% | 6.0%
O=C1c2ccccc2NC(c2ccco2)N1/N=C/c1ccco1 (centres undefined) | 2.7 | 0.2% | -7.9% | -25.8% | ?
O=C(COC(=O)c1ccccc1O)NCc1ccc2c(c1)OCO2 | 12.9 | 0.3% | nt | nt | -6.4%
COc1ccc(-c2cc(C(=O)N3CCOCC3)no2)cc1 | 15.2 | 0.2% | ? | 10µM* | ?
COC(=O)c1ccc(NC(=S)Nc2ccc3ccccc3c2)cc1 | -0.3 | -0.1% | ? | 12.6µM* | ?
Cc1ccccc1CC1S/C(=N/N=C/c2ccco2)NC1=O (centres undefined) | 1.9 | -0.8% | 2µM* | 0.447µM* | 0.0%
O=C(NNc1nc(-c2ccccc2)cs1)c1ccccc1 | 18.1 | 0.0% | 3.98µM* | 5.01µM* | ?
CCOC(=O)c1sc(Nc2nc(OC)cc(OC)n2)nc1C | -2.3 | -0.8% | -1.2% | 8.1% | 25.9µM*
COC(=O)N1CCC2(CC1)CN(c1ccccn1)C2 | nt | nt | -1.5% | -6.8% | nt
CC(C)NC(=S)NC(c1ccccc1)(c1ccccc1)c1ccccc1 | -12.1 | 4.0% | 3.16µM* | ? | ?
CCOc1ccc(-c2c(C(=O)N/N=C/c3ccc(Cl)cc3)nnn2-c2nonc2N)cc1 | 9.2 | 0.1% | ? | ? | -0.1%
COc1ccc(-c2nn(-c3ccccc3)cc2/C=N/NC(=O)c2cccc(S(=O)(=O)Nc3ccccc3OC)c2)cc1 | -7.4 | -0.5% | 1.26µM* | 1.26µM* | 1.5%
O=C(COC(=O)C(c1ccccc1)c1ccccc1)NCc1ccco1 | 21.9 | 4.1% | 17.8µM* | ? | 0.0%
CC1(C)OC(=O)C=C[C@@]2(C)C1C[C@@H](O)[C@]1(C)C2CC[C@@]2(C)C(c3ccoc3)OC(=O)[C@H]3O[C@]321 (some centres undefined) | nt | nt | -14.8% | -13.2% | nt
Cc1ccc(NC(=O)CC2S/C(=N/N=C/c3ccco3)NC2=O)cc1Cl (centres undefined) | 0.6 | -0.2% | 1.5%[10 µM] | ? | 20.5%
COc1ccc2cc1Oc1ccc(cc1)CC1c3cc(c(OC)cc3CCN1C)Oc1c(OC)c(OC)c(OC)c3c1C(C2)N(C)CC3 (centres undefined) | nt | nt | -1.7% | -0.2% | nt
COc1ccc(OC[C@@H](CO)OC)cc1 | nt | nt | 0.6%[10 µM] | -0.9%[10 µM] | nt
COc1ccc2nc(N=Nc3c(O)ccc4ccccc34)sc2c1 | -1.8 | -0.5% | 4.47µM* | 1µM* | -16.9%
SMILES | TSHR antagonist | B2AR arrestin | VP16 counter | RORg inh | ELG1 DNA repair
Fc1ccc(Cn2cccc2C2=NC(c3ccccc3)CO2)cc1 (centres undefined) | 2.7 | -0.2% | -7.7% | 26.1% | 27.4%
O=S1(=O)N=C(N/N=C/c2ccccn2)c2ccccc21 | 0.0 | -0.6% | ? | ? | 2.5%
C/C(=N\NC(=S)NC1CCCCC1)c1ccccc1 | -18.8 | -0.1% | ? | ? | ?
CC(C)(C)NC(=O)c1ccc2c(c1)N(CC(=O)N1CCCC1)C(=O)C(C)(C)O2 | -5.0 | -0.6% | 15.9% | 0.631µM* | -6.2%
CSC(=S)N/N=C/c1ccccc1 | -10.7 | 0.3% | 3.16µM* | 1.41µM* | 5.5%
NNC(=O)c1cc(-c2ccc(N)cc2)nc2ccc(Br)cc12 | -2.4 | 3.1% | ? | 10µM* | ?
Cc1cc(-c2ccccc2)nc(N/N=C/c2ccc(O)cc2)n1 | -10.8 | 0.3% | nt | nt | -4.3%

From PubChem
